Measurements from the supplement of paper PMC6555819.

Experiments:
Test in all cases: PBM binding z-score (relative to random genomic background probes); higher = stronger binding; sequences stand for … in GC…GCGATTGACAGCGTAGAATGAAGG
[1] = tested on: RARb homodimer (NR concentration 270 nM)
Procedure, shortened: (§1)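 For binding z-scores, the reference was random background probes on custom Agilent 4×180K protein-binding microarrays. These arrays were incubated 1 h with ligand-free nuclear receptor dimers in PBS pH 7.4, 2% milk, 0.02% Triton X-100, 1 mM DTT, 0.2 mg/mL BSA and 0.4 mg/ml salmon testes DNA. Fluorescence was scanned after antibody detection of each partner (one per run) and regression-normalized.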

[2] = tested on: RARg:RXRa (NR concentration 270 nM, RXRa partner concentration 90 nM)
Procedure, shortened: as §1

[3] = tested on: RARg homodimer (NR concentration 270 nM)
Procedure, shortened: as §1

[4] = tested on: RXRa DBDmut IVT, anti-RXR (DBD mutation: RXRa K156A/R161A, NR concentration 90 nM)
Procedure, shortened: as §1

[5] = tested on: RXRa homodimer (NR concentration 180 nM)
Procedure, shortened: as §1

[6] = tested on: THRa:RXRa (NR concentration 90 nM, RXRa partner concentration 90 nM)
Procedure, shortened: as §1

[7] = tested on: THRa homodimer (NR concentration 90 nM)
Procedure, shortened: as §1

[8] = tested on: VDR homodimer (NR concentration 270 nM)
Procedure, shortened: as §1

Sequence | PBM binding z-score [1] | PBM binding z-score [2] | PBM binding z-score [3] | PBM binding z-score [4] | PBM binding z-score [5] | PBM binding z-score [6] | PBM binding z-score [7] | PBM binding z-score [8]
CCTGCTATGTCAATGGTCAGCTAAAGCAGCTCGC | 0.33 | 0.00581 | 0.0986 | 0.386 | -0.174 | -0.688 | -0.637 | -0.777
CCTATTAGTTGACTATAAGGGCAACCGAAGCTCG | 1.42 | 1.15 | 0.934 | 0.543 | 0.351 | 1.79 | 0.969 | 0.425
ACTTACGGGTCAACGAGATTATAGCACGCGTATA | 2.96 | 5.12 | 4.89 | 2.05 | 5.72 | 2.67 | 0.499 | 1.35
ATCTATAGGTAAAAGTTCAGTGAATCCCGAGGAT | 2.32 | 1.92 | 2.03 | 0.768 | 1.99 | 0.789 | -0.138 | 1.46
CAAACTAGGTCACAGAGGTCAAAGACCGTGCGTA | 5.43 | 7.3 | 7.86 | 3.1 | 7.71 | 4.68 | 2.81 | 6.4
CAAACTAGGTTACCGGAAGGTCAAAGTCCGCATG | 4.55 | 6.15 | 4.19 | 0.838 | 4.64 | 3.68 | 1.66 | 2.56
CGTCAAAGTTCAAGGTAACCTAACAGAAAGCAGC | 4.17 | 5.43 | 6.2 | 4.3 | 4.71 | 3.19 | 1.38 | 2.84
CCTACTGGGCCACGAAAGGTTATTGATTCAGTGA | 1.98 | 1.1 | 1.08 | -0.0139 | 1.2 | 1.66 | 0.302 | 0.238
CCTAGCTGGTCAGGAGGTCACACACCGGATATGA | 4.31 | 5.14 | 4.44 | 0.548 | 4.69 | 3.36 | 2.01 | 2.14
ATCTCTAGGTAAGAGTTCAGTGAATCCCGAGGAT | 1.91 | 1.21 | 1.51 | 1.71 | 1.16 | 0.872 | 0.129 | 3.85
ATACCAAGGTGATCGTAAGGTCGTTGATACTAAC | 2.01 | 2.35 | 0.817 | 0.559 | 1.68 | 3.44 | 3.08 | 2.23
ACAGACAGATGAGTGAAGGTAACTCAGCTGGACG | -0.259 | 0.311 | 0.543 | -0.223 | 0.367 | 0.16 | -0.331 | -0.0316
GCTAGTTGGTCAGTATAAGGTCACACACCGGTCG | 4.41 | 4.28 | 3.75 | 0.514 | 3.9 | 4.29 | 5.46 | 2.76
CGTCCAAGGTCTATGCTAGGTCAGTGAAAGCATT | 2.43 | 1.52 | 1.37 | 0.335 | 0.248 | 2.21 | 0.687 | 0.404
TCGCCTAGGTCATTCAGGGGCCAGTATAGAAAGC | 3.67 | 6.06 | 4.29 | 2.42 | 2.95 | 3.52 | 1 | 1.4
TCTAGCAGGCCAGAGGGTCACTCTAGAGGTACGG | 2.57 | 2.42 | 1.97 | 0.248 | 2.34 | 1.4 | -0.529 | 0.422
AGTCAAAGTTCACTAGGTAACGCAAGATTCAGCT | 3.66 | 5.13 | 6.21 | 4.25 | 4.24 | 2.08 | 0.154 | 3.32
CCGTCTGGGGCAAAGGTTACCATACTCAGTACGA | 2.21 | 3.55 | 1.87 | 0.589 | 3.51 | 1.74 | -0.0764 | -0.106
CAAACTAGGTCACGAAAGCTCAAAGTCGAATGAC | 3.1 | 4.61 | 5.69 | 1.74 | 3.99 | 3.28 | 1.48 | 0.544

Sequence | PBM binding z-score [1] | PBM binding z-score [2] | PBM binding z-score [3] | PBM binding z-score [4] | PBM binding z-score [5] | PBM binding z-score [6] | PBM binding z-score [7] | PBM binding z-score [8]
TCTGCCAGGTCAGTTGGTCAGCTAACGAGCTGCC | 2.77 | 2.86 | 3.55 | 0.569 | 1.12 | 2.11 | 0.521 | -0.514
GCGCGGAGGACAAGGTCAGAGCTTTGTCCGTAGA | 2.99 | 3.09 | 3.32 | 0.639 | 2.43 | 2.89 | 1.33 | 0.885
ACTAGCAGGCCAAGTTTTGGTCACTCAAACAAAG | 0.74 | 0.448 | 0.546 | -0.286 | -0.0235 | 0.0291 | -0.326 | -0.447
CGTCAAAGTTCAAGGTAACGAAACAGAAAGCAGC | 3.67 | 5.6 | 6.29 | 4.46 | 5.13 | 2.9 | 0.933 | 2.99
CCTGCTAGGTGAATGGTCAGCTAAAGCAGCTCGC | 0.445 | 0.0358 | 0.301 | -0.37 | -0.237 | 0.283 | -0.317 | -0.841
AGAATGAGGGTAAGATCAGGGAAACAGAATACAT | 0.584 | 0.474 | 0.611 | 0.212 | 0.321 | 1.54 | 0.43 | 0.304
ACCGAAAGGTCGAGGTGAGTATAGAGAAAGGGAA | 2.81 | 4.28 | 4.43 | 0.832 | 4.35 | 2.94 | 0.707 | 0.402
CGAACTCGGTCATTGACAGGACAGTGAATAGTAA | 1.42 | 2.12 | 2.49 | 0.678 | 0.736 | 0.661 | -0.331 | 0.676
CAAACTAGGTCACGAAAGGTCAAAGTAGAATGAC | 5.89 | 7.93 | 8.94 | 2.39 | 8.5 | 5.12 | 2.65 | 3.78
CCCAGCAGGCCAATCTGGGTCACTCAAGGCTTGA | 2.53 | 1.29 | 1.5 | -0.496 | 0.923 | 3.73 | 0.49 | -0.172
TCTATTAGTTGAGTAGGGCAACCGAAACAGCGGA | 0.153 | 0.16 | 0.294 | 0.368 | 0.116 | -0.257 | -0.445 | -0.411
GCTAGTTGGTCAGTAAACGGTCACACACCGGTCG | 2.63 | 1.5 | 1.33 | -0.0327 | 0.347 | 0.155 | -0.176 | -0.361
TAGCCTAGGTCATGGGCCAATATACCACGCGAAC | 2.95 | 4.22 | 4.2 | 0.955 | 3.55 | 3.1 | 1.43 | 0.541
CCGACTGGGGCATAGGGTTACCATAAGCCAGCCC | 0.968 | 1.34 | 0.885 | -1.32 | 1.21 | 0.957 | -0.244 | -1.05
GGAACGAGGGCAAAGTTGAGAGCATCTGTCGACG | 1.51 | 2.51 | 1.87 | 2.46 | 2.33 | 1.53 | -0.419 | 1.38
CCTCCAAGGTCAGCAGGTCAGTGAAAGCGACGTG | 4.97 | 6.12 | 6.45 | 2.04 | 4.21 | 3.74 | 2.14 | 1.55
AATACAGGATCATCGTAGGCCAGAGTACGCACAG | 0.484 | 0.381 | 0.569 | 0.155 | 0.54 | 1.59 | -0.259 | 0.692
CCTTACGTGTCACTGACAGGTTATAGCATTTGGA | 1.37 | 1.71 | 1.21 | 0.934 | 0.941 | 0.816 | 0.847 | 0.842
ACTATTAGTAGAGACGAGGGCAACCGATAGGTTG | 0.968 | 0.616 | 0.804 | 0.392 | 0.661 | 0.934 | 0.11 | 0.675

Sequence | PBM binding z-score [1] | PBM binding z-score [2] | PBM binding z-score [3] | PBM binding z-score [4] | PBM binding z-score [5] | PBM binding z-score [6] | PBM binding z-score [7] | PBM binding z-score [8]
CCTTACGCGTCACTGACAGGTTATAGCATTTGGA | 0.655 | 0.439 | 0.151 | 1 | 0.414 | 0.506 | 0.512 | 0.287
CTGCCAAGGTGAACAAGGTCGTTGATTACTATTC | 2 | 1.66 | 1.29 | 1.04 | 1.58 | 3.07 | 1.67 | 1.56
CCTACTGGGCCATCCAGAGGTCATTGATCATATG | 4.32 | 4.63 | 3.39 | 0.256 | 3.69 | 3.29 | 1.41 | 3.33
GCTAGCAGGACATTTGGGTCACTCAATGACGGGC | 1.56 | 0.785 | 0.992 | 0.736 | 0.598 | 1.81 | 0.828 | 0.846
TAGCCTAGGTCATTAAGGGGCCAGTATAGAAAGC | 3.1 | 5.12 | 3.99 | 1.36 | 2.52 | 2.9 | 0.623 | 0.937
ACAATGAGGTTACCAAAGATCAGGGAAACGCTTG | 1.14 | 2.27 | 2.07 | 1.4 | 2.9 | 2.77 | 1.14 | 0.706
CGTCAAAGTTCAACTTAGGTAACGTAAAGCACGC | 4.13 | 6.16 | 6.72 | 4.76 | 5.38 | 5.19 | 0.769 | 4.21
CGGACTAGGTCATTGACAGGACAGTGAATAGTAA | 2.48 | 4.64 | 4.39 | 2.41 | 2.38 | 2.85 | 0.733 | 1.23
TAGCCTGGGTCATTGGGCCAGTATAGTACGCATC | 2.47 | 3.67 | 3.47 | 0.363 | 3.04 | 1.99 | -0.547 | 0.472
CGAACTAGGTCAGAACAGCACAGTGAAGGATGAT | 1.96 | 2.44 | 3.04 | 0.779 | 1.28 | 1.16 | 0.326 | 0.463
TCTCGGAGGACACGAAAGGCCAGAGCTCGACATC | 1.53 | 0.946 | 1.9 | 0.804 | 0.296 | 1.54 | 0.338 | -0.482
CCTACTGGGCCAAAGGTCATTGAGTCCAATGCTC | 4.88 | 5.8 | 4.63 | 1.78 | 6.07 | 3.57 | 0.746 | 4.9
CCTAGTTGGTCAGGAGGTCACACTCCGGATATGA | 4.21 | 4.74 | 4.43 | 1.03 | 5.04 | 3.4 | 2.46 | 2.5
CGAACGAGGGCATGAGTTGATAGGAAATGCCGAT | 0.511 | 1.1 | 1.71 | 2.4 | 0.923 | 1.07 | -0.419 | 1.41
CCGACTGGGGCGAGGTTACCATAACGCACAGCCA | 0.887 | 0.854 | 0.545 | -0.326 | 1.39 | 1.55 | 0.408 | 0.294
CGTCCAAGGTCAGAGAGGTCTGTGAATGCCGAGT | 3.99 | 4.61 | 5.25 | 2.64 | 3.4 | 3.38 | 1.64 | 1.65
TAGCCTAGGTCAGACCGGGCCAGTATACGCTATA | 2.24 | 2.62 | 3.34 | -0.68 | 1.38 | 3.99 | -0.0936 | -0.324
ATCTCTAGGTAAGACTCAGTTCAGTGAGGAACGC | 0.438 | 0.383 | 0.447 | 0.293 | 0.124 | 0.714 | 0.481 | 1.3
